Bioassay records: PubChem, National Center for Advancing Translational Sciences (NCATS)
3T3 cytotox: kills NIH 3T3 cells; NIH 3T3 viability, CellTiter-Glo ATP luminescence, 48-72 h; Potency, µM (doses to about 96.7 µM), for the others: at the top dose activity change, negative = cytotoxicity, actives largely listed as inhibitors; actives 4.3% (n = 94,000); AID 1345082; note: nearly all actives have a fitted effect of over 55% in size
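NIH 3T3 cells at 400 cells/well received 23 nL of compound by pintool and were incubated 48 or 72 h at 37 °C. Viability was read as ATP-coupled CellTiter-Glo luminescence.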
GPT2 inhibitor: inhibitors of human GPT2 alanine aminotransferase | Q8TD30 | Recombinant GPT2, coupled pyruvate oxidase/HRP Amplex Red fluorescence | Potency, µM (doses to about 57.7 µM), inactives show at the highest dose activity change, negative = inhibition, most hits filed as inhibitors | actives 0.25% (n = 100,000) | AID 1671188; note: nearly all actives have a fitted effect of over 60% in size
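Inhibition is scored from Amplex Red fluorescence generated when pyruvate oxidase and HRP act on pyruvate released by GPT2. Reactions contain 10ng/uL enzyme, 250uM a-KG and 2mM L-alanine and run 30 min at room temperature.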
NPR1 antag: blocks ANP-stimulated signaling of human Npr1 receptor. HEK293 hNpr1 GloSensor cGMP, ANP-stimulated luminescence. P16066. AID 1347048. actives 1.6% (n = 76,000). Potency, µM (series often up to 46.3 µM), without a hit: at the highest dose activity change, negative = inhibition, actives largely listed as inhibitors; calls by dose curve; note: nearly all actives have a fitted effect of over 60% in size
Target sequence (P16066 whole entry, looked up): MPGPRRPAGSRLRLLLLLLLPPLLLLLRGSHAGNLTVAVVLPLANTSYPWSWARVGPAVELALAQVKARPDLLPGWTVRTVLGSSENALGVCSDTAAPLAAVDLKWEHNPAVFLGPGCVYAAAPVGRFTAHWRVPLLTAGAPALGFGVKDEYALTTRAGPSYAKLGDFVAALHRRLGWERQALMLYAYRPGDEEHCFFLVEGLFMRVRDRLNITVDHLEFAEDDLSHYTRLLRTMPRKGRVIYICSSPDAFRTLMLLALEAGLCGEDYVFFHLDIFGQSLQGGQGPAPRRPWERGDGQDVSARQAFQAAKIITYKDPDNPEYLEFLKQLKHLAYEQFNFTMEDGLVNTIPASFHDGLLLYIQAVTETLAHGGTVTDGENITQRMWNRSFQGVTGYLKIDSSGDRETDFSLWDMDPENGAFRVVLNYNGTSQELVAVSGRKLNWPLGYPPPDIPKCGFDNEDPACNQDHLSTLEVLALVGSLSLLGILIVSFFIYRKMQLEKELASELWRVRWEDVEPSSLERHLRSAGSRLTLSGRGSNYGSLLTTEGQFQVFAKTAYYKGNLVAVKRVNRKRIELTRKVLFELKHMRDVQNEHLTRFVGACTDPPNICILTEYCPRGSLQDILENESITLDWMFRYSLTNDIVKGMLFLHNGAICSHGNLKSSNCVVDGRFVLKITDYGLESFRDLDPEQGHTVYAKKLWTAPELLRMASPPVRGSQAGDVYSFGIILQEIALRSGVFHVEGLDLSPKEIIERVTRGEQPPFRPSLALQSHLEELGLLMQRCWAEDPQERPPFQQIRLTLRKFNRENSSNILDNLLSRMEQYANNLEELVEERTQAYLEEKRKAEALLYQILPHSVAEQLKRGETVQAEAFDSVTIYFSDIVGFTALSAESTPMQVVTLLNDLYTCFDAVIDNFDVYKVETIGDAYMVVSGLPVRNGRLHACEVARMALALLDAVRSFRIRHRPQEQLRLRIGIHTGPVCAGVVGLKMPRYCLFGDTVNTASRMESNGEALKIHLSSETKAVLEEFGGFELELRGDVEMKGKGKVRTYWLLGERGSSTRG
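HEK293 cells stably expressing human Npr1 and cGMP GloSensor pGS-40F, loaded 2 h with 2% GloSensor reagent, given compound 30 min at room temperature. Luminescence read before and 20 min after 0.1 nM hNppA.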
FLuc inh: Photinus pyralis luciferase inhibition; P08659; Potency, µM (top dose mostly 115 µM), usual class: inhibitors; actives 2.5% (n = 76,000); purified P. pyralis luciferase, luminescence, biochemical; note: nearly all actives have a fitted effect of over 65% in size
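Luminescence read by CCD imaging after purified firefly luciferase (10nM final) was added to substrate buffer holding 10uM D-luciferin and 10uM ATP, pH 7.5, pre-dosed with compound.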
HEK293 tox: HEK 293 cell cytotoxicity. HEK 293 viability, ATP luminescence (CellTiter-Glo), 48-72 h. Potency, µM (doses to about 115 µM), without a hit: at the highest dose activity change, negative = cytotoxicity, usual class: inhibitors. actives 6.6% (n = 94,000). AID 1345083; note: nearly all actives have a fitted effect of over 60% in size
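HEK 293 seeded at 250 cells/well receive compound via pintool. After 48 or 72 hr at 37 degree Celsius, 5% CO2 and 95% humidity, CellTiter-Glo is dispensed and luminescence read following 10 min at room temperature.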
The depositor's hits bear a star; i = inactive; ? = inconclusive; · = no result given; ! = not active in a repeat; [ ] = dose if it differs, or a comment. Compounds with a hit are over-represented: about 10% of the library has one in this group of screens. Unless noted, calls come from the whole dose curve; as a rule, active = well fitted curve in the direction sought with a large enough effect; inconclusive = small, poorly fitted or top-dose-only effect, or another doubt; inactive = no such curve, though single readings can be large; an effect the other way counts as inactive or inconclusive. % is set by controls: 0 for no effect and ±100 for the full control effect; potency is the fitted concentration of half-maximal effect.

SMILES	3T3 cytotox	GPT2 inhibitor	NPR1 antag	FLuc inh	HEK293 tox
COC(=O)c1ccc2nc(C[C@@H]3C[C@@H](C(C)C)[C@H](CNC(=O)CCC(=O)O)C=C3C)[nH]c2c1	-8.5%	3.8%	-1.5%	i	-12.9%
Cc1nc2scc(CC(=O)NCC(C)C)n2c(=O)c1-c1cc(C)n(-c2ccc(C(C)C)cc2)n1	?	?	-11.3%	?	79.4µM*
O=C(c1cccnc1)N1CCN(c2ccc3nnc(-c4ccccc4)n3n2)CC1	?	·	·	·	-5.1%
OC(c1nc(Nc2ccc(N3CCOCC3)cc2)n[nH]1)C1CC1 (stereo not given)	?	?	-0.8%[70.6 µM]	i	?
CC(=O)Nc1ccc(CN2CCn3c(nn(-c4ccc(Cl)cc4)c3=O)C2)cc1	?	i	·	·	?
Cc1ccsc1C(=O)NC1CCCN(c2cc(-c3ccc(F)cc3)[nH]n2)C1 (stereo not given)	?	i	-29.4%	?	?
O=C(c1cccnc1)N1CCC2(CC1)NCCc1c2[nH]c2ccccc12	-14.8%	i	16.5%	i	-5.5%
CC(C)(C)OC(=O)NC(C)(CN)c1ccccn1 (stereo not given)	i	-9.4%[88.5 µM]	·	·	i
O=C(/C=C/c1ccc(O)c(O)c1)O[C@H]1[C@H](OC2CCCCC2O)O[C@H](CO)[C@@H](O)[C@@H]1O (stereo not given in full)	·	4.47µM*	·	·	·
COc1ccc(-c2cc3c(ccn3C)c(C(=O)NCCC(N)=O)n2)cc1OC	?	-8.3%[88.5 µM]	0.1%[70.6 µM]	?	-11.0%[172 µM]
COc1ccc(CN2CCc3nc(C(=O)Nc4ccc(Cl)cc4)oc3CC2)cn1	?	0.2%[88.5 µM]	3.98µM*	?	?
CC1CCCN(CCCNC(=O)c2cc3c(s2)CN(C2CCCC2)C3)C1 (stereo not given)	-3.5%	i	8.2%	i	9.2%
COc1cccc(-c2ccc(CN3CCCC(NC(=O)c4ccc(F)cc4)C3)cc2)c1 (stereo not given)	31.6µM*	-6.9%	·	·	11.2µM*
CN1CCN(c2ccc(-c3cn(C)c(=O)n4cc(CNc5ccccc5)nc34)cn2)CC1	50.1µM*	i	-0.6%[70.6 µM]	i	70.8µM*
CCOC(=O)C1CCCN(C(=O)c2ccc3oc(-c4ccnc(Cl)c4)nc3c2)C1 (stereo not given)	?	0.7%	·	·	?
COc1cccc(S(=O)(=O)N2CCC3(C2)C(=O)Nc2ccccc23)c1 (stereo not given)	-15.7%	-8.3%	·	·	-27.4%
COc1ccc(-c2ccnc3nc(Cc4cc(F)cc(F)c4)nn23)c(F)c1	?	-2.6%	-7.0%	i	39.8µM*
CCCn1nccc1C(=O)N1CCCC(c2[nH]ncc2Cc2ccccc2)C1 (stereo not given)	?	?	-25.1%	i	50.1µM*
CCC(C)NC(=O)C1COC2(CCN(C(=O)c3ccc(F)cc3F)CC2)N1C(=O)c1ccccc1 (stereo not given)	-23.7%	i	5.3%	i	-18.1%
COc1ccc(C(=O)Nc2cccc(-c3nnc4n3CCCC4)c2)cc1OC	i	i	-1.3%	i	?
COc1cccc(NC(=O)Cn2c(N3CCC(C)CC3)nc(C)cc2=O)c1	-27.3%	i	?	i	?
O=C(Nc1cccc(F)c1)N1Cc2[nH]cnc2C[C@H]1c1nc(-c2ccc(F)c(Cl)c2)no1	?	-6.3%	-15.6%	?	?
OC1C=C2C3CN(Cc4cc5c(cc43)OCO5)C2CC1O (stereo not given)	·	-4.0%	·	·	·
COc1ccc(-c2ccccc2C(=O)N2CCC(NC(=O)c3ccccc3Cl)CC2)nn1	-19.5%	·	·	·	3.0%
COc1cccc(CCC(=O)N2CCC(Oc3ncccc3C(=O)N3CCCCC3)C2)c1 (stereo not given)	-26.5%	i	-2.3%	i	1.2%
SMILES	3T3 cytotox	GPT2 inhibitor	NPR1 antag	FLuc inh	HEK293 tox
O=C(Nc1cccc(C(F)(F)F)c1)O[C@@H]1CO[C@H]2[C@@H]1OC[C@@H]2NS(=O)(=O)c1cccs1	?	-7.3%	-6.5%	i	?
COc1cccc(-c2ccc3onc(C)c3n2)c1	?	-8.4%[88.5 µM]	0.0%[70.6 µM]	?	?
COc1ccc(C(=O)N2CCCC3(CC(c4cccc(C(F)(F)F)c4)=NO3)C2)cc1 (stereo not given)	?	-5.2%	-22.5%	i	?
O=C(C1CCCN(Cc2cccc(-c3ccc(F)cc3F)c2)C1)N1CCCC1 (stereo not given)	?	?	·	·	28.2µM*
CCOC(=O)C1(Cc2cccc(C(F)(F)F)c2)CCN(Cc2cc(C(C)C)n[nH]2)CC1	?	?	?	i	25.1µM*
CCCCN(CCC(=O)NCCc1ccccc1)C(=O)c1cc(C)oc1C	35.5µM*	i	?	i	14.1µM*
Cc1ccnn1CC(=O)N1CCOc2c(O)cc(-c3cccc(Cl)c3)cc2C1	?	-8.4%	-28.3%	i	?
O=C(Nc1ccnn1C1CCN(Cc2ccc(-c3ccco3)cc2)CC1)C1CC1	0.3%	-14.4%	4.1%	i	-7.6%
O=C(Nc1ccc2c(N3CCCC3)ncnc2c1)c1ccccc1Br	?	3.0%	-13.8%	i	8.91µM*
Cc1cnc(CC2CCCN(C(=O)C3CC3)C2)n1C(C)C (stereo not given)	2.2%	i	-0.4%	i	i
COc1ccccc1-c1cccc(CN2CCCC(C(=O)NCC(F)(F)F)C2)c1 (stereo not given)	?	-2.5%	·	·	44.7µM*
COCCNC(=O)C1CCN(c2nccc(Nc3ccccc3OC)n2)CC1	?	i	·	·	?
O=c1n(-c2ccc(Cl)cc2)nc2n1CCN(Cc1ccccc1)C2	8.91µM*	-11.1%	·	·	?
CC(C)NC(=O)c1nc2cccnc2n(CCc2ccccc2)c1=O	?	i	·	·	20µM*
COc1ccc(C(=O)N2CCC[C@@H]2C(=O)N2CCC(N3CCOC3=O)CC2)cc1	-13.6%	i	·	·	0.6%
O=C(NCCCc1ccccc1)c1nc2sccn2c1-c1cccnc1	?	i	·	·	?
COc1cc(CNc2nc(-c3c(C)noc3C)cc3cc(C)oc23)cc(OC)c1	25.1µM*	-5.5%[88.5 µM]	?	i	?
CC1=C[C@@H](CNC(C)C)[C@H](C(C)C)C[C@H]1Cc1nnc(-c2ccc([N+](=O)[O-])cc2)o1	89.1µM*	i	-12.5%[70.6 µM]	i	79.4µM*
CC(C)S(=O)(=O)N1CCN(c2ccc3nnc(C4CC4)n3n2)CC1	-29.0%	·	·	·	-11.0%
